Measured values as given in ChEMBL document CHEMBL4513146, “CO-ADD screening of Karazin Kharkiv National University (Ukraine) compounds”.
Results with a measured potency or affinity are listed apart.

tested on: Klebsiella pneumoniae; conditions: Concentration 32 ug.mL-1;; ASSAY_TEST Inhibition of Bacterial Growth; detection method Absorption (OD600); MEDIA CAMHB; plate type 384well; NBS; CORNING #3640; time 18 hr

Structure (SMILES)	Inhibition
Cc1ccc(Oc2nc3ccccc3n3c(=O)n(CC(=O)Nc4ccccc4C(F)(F)F)nc23)cc1	13.52%
CCc1nnc2c(SCC(=O)Nc3cccc(Br)c3)nc3ccccc3n12	4.36%
Cc1ccc(Oc2nccn3c(=O)n(CC(=O)Nc4cccc(Cl)c4)nc23)cc1	2.02%
Cc1ccc(-c2cc3c4nn(CC(=O)Nc5cccc(Br)c5)c(=O)n4ccn3n2)cc1	10.81%
COc1cccc(Oc2nccn3c(=O)n(CC(=O)Nc4ccc(Br)cc4F)nc23)c1	17.17%
COc1cccc(NC(=O)Cn2nc3c(Oc4cccc(OC)c4)nccn3c2=O)c1	3.74%
Cc1ccc(NC(=O)Cn2nc3ccc(SC(C)(C)C)nn3c2=O)cc1C	8.45%
Cc1cccc(NC(=O)c2ccc3nn(CC(=O)N4CCc5ccccc5C4)c(=O)n3c2)c1	-2%
COc1ccc(-c2cc3c4nn(CC(=O)Nc5ccc(OC)c(Cl)c5)c(=O)n4ccn3n2)cc1	-0.45%
CCOc1ccc(C(=O)CSc2nnc3c(=O)n(-c4ccc(Br)cc4)ccn23)cc1	15.85%
Cc1cccc(NC(=O)Cn2nc3ccc(-c4ccc(C)c(C)c4)nn3c2=O)c1	-0.51%
Cc1cc2nn(CC(=O)Nc3ccccc3F)c(=O)n2c(Nc2ccc(C)c(F)c2)n1	4.36%
Cc1ccc(-c2ccc3nn(Cc4nc(-c5ccc(OC(F)(F)F)cc5)no4)c(=O)n3n2)cc1	-0.72%
COc1ccc(-c2cc3c4nnc(SCC(=O)NCc5ccccc5Cl)n4ccn3n2)cc1	6.77%
Cc1ccc(Sc2nccn3c(=O)n(CC(=O)Nc4ccccc4C)nc23)c(C)c1	6.75%
Cc1nnc2c(=O)n(CC(=O)Nc3ccc(Cl)cc3F)c3ccccc3n12	7.95%
Cc1cccc(NC(=O)CSc2nnc3c4cc(-c5ccc(F)cc5)nn4ccn23)c1C	0.2%
CC(C)c1ccc(NC(=O)Cn2nc3c(N4CCCC4)nccn3c2=O)cc1	11.79%
COc1ccc(OC)c(NC(=O)Cn2nc3c4cc(-c5ccc(F)cc5)nn4ccn3c2=O)c1	1.37%
O=c1c2sccc2n2c(=O)n(Cc3ccccc3Cl)nc2n1CCc1ccccc1	12.78%

Structure (SMILES)	Inhibition
Cc1ccc(Sc2nccn3c(=O)n(CC(=O)N4CCN(c5ccccc5)CC4)nc23)c(C)c1	2.5%
CCOc1ccc(-n2ccn3c(SCC(=O)c4ccc(OC)c(OC)c4)nnc3c2=O)cc1	7.92%
O=C(Cn1nc2c(N3CCSCC3)nc3ccccc3n2c1=O)NCc1ccccc1	13.9%
CCC(Sc1nnc2c(=O)n(-c3ccccc3)ccn12)C(=O)Nc1cc(F)ccc1F (stereo not given)	10.28%
Cc1cc(C)c(NC(=O)Cn2nc3c4cc(-c5ccc(C)c(C)c5)nn4ccn3c2=O)c(C)c1	5.52%
COc1cccc(-n2ccn3c(SCC(=O)Nc4cc(F)ccc4F)nnc3c2=O)c1	6.91%
O=C(Cn1nc2ccc(SCc3ccc(Cl)cc3)nn2c1=O)NCc1ccccc1	6.87%
COc1cccc(-n2ccn3c(SCC(=O)N4CCN(c5ccc(F)cc5)CC4)nnc3c2=O)c1	8.66%
CCOc1ccc(-n2ccn3c(SCC(=O)Nc4ccc(F)cc4F)nnc3c2=O)cc1	15.47%
Cc1nnc2c(S(=O)(=O)N(Cc3ccccc3F)c3cc(F)cc(F)c3)cccn12	1.21%
COc1ccc(N(Cc2ccc(Cl)cc2)S(=O)(=O)c2ccc3nncn3c2)cc1	10.04%
Cc1ccc(Cn2c(=O)c3ccc(C(=O)NC4CCCC4)cc3n3c(=O)n(CC#N)nc23)cc1	8.48%
CN(Cc1ccccc1)C(=O)CSc1nnc2c3cc(-c4ccccc4)nn3ccn12	-0.25%
CCc1ccc(Cn2c(=O)c3sccc3n3c(=O)n(Cc4c(F)cccc4Cl)nc23)cc1	5.71%
O=c1n(Cc2nc(-c3ccc(F)cc3)no2)nc2ccc(-c3ccccc3)nn12	18.38%
COc1ccc(C)cc1NC(=O)Cn1nc2ccc(SCc3ccc(Cl)cc3)nn2c1=O	-0.56%
COc1ccc(C)cc1NC(=O)Cn1nc2c3cc(-c4ccc(C)c(C)c4)nn3ccn2c1=O	11.68%
CCOc1ccc(-n2ccn3c(SC(C)C(=O)Nc4ccc(OC)cc4)nnc3c2=O)cc1 (stereo not given)	5.17%
CC(C)CCn1c(=O)c2sccc2n2c(=O)n(Cc3c(F)cccc3Cl)nc12	12.18%
COc1ccc(NC(=O)Cn2nc3c(N4CCCC4)nccn3c2=O)cc1	6.93%

tested on: Candida albicans; conditions: Concentration 32 ug.mL-1; ASSAY_TEST Inhibition of Fungal Growth; detection method Absorption (OD530)

Structure (SMILES)	Inhibition
Cc1ccc(Oc2nc3ccccc3n3c(=O)n(CC(=O)Nc4ccccc4C(F)(F)F)nc23)cc1	1.1%
CCc1nnc2c(SCC(=O)Nc3cccc(Br)c3)nc3ccccc3n12	4.07%
Cc1ccc(Oc2nccn3c(=O)n(CC(=O)Nc4cccc(Cl)c4)nc23)cc1	5.47%
Cc1ccc(-c2cc3c4nn(CC(=O)Nc5cccc(Br)c5)c(=O)n4ccn3n2)cc1	6.28%
COc1cccc(Oc2nccn3c(=O)n(CC(=O)Nc4ccc(Br)cc4F)nc23)c1	0.55%
COc1cccc(NC(=O)Cn2nc3c(Oc4cccc(OC)c4)nccn3c2=O)c1	3.44%
Cc1ccc(NC(=O)Cn2nc3ccc(SC(C)(C)C)nn3c2=O)cc1C	5.53%
Cc1cccc(NC(=O)c2ccc3nn(CC(=O)N4CCc5ccccc5C4)c(=O)n3c2)c1	12.37%
COc1ccc(-c2cc3c4nn(CC(=O)Nc5ccc(OC)c(Cl)c5)c(=O)n4ccn3n2)cc1	32.01%
CCOc1ccc(C(=O)CSc2nnc3c(=O)n(-c4ccc(Br)cc4)ccn23)cc1	8.18%
Cc1cccc(NC(=O)Cn2nc3ccc(-c4ccc(C)c(C)c4)nn3c2=O)c1	-1.03%
Cc1cc2nn(CC(=O)Nc3ccccc3F)c(=O)n2c(Nc2ccc(C)c(F)c2)n1	4.06%
Cc1ccc(-c2ccc3nn(Cc4nc(-c5ccc(OC(F)(F)F)cc5)no4)c(=O)n3n2)cc1	49.09%
COc1ccc(-c2cc3c4nnc(SCC(=O)NCc5ccccc5Cl)n4ccn3n2)cc1	1.79%
Cc1ccc(Sc2nccn3c(=O)n(CC(=O)Nc4ccccc4C)nc23)c(C)c1	4.26%
Cc1nnc2c(=O)n(CC(=O)Nc3ccc(Cl)cc3F)c3ccccc3n12	0.4%
Cc1cccc(NC(=O)CSc2nnc3c4cc(-c5ccc(F)cc5)nn4ccn23)c1C	1.75%
CC(C)c1ccc(NC(=O)Cn2nc3c(N4CCCC4)nccn3c2=O)cc1	2.06%
COc1ccc(OC)c(NC(=O)Cn2nc3c4cc(-c5ccc(F)cc5)nn4ccn3c2=O)c1	3.04%
O=c1c2sccc2n2c(=O)n(Cc3ccccc3Cl)nc2n1CCc1ccccc1	2.07%

Structure (SMILES)	Inhibition
Cc1ccc(Sc2nccn3c(=O)n(CC(=O)N4CCN(c5ccccc5)CC4)nc23)c(C)c1	3.52%
CCOc1ccc(-n2ccn3c(SCC(=O)c4ccc(OC)c(OC)c4)nnc3c2=O)cc1	3.75%
O=C(Cn1nc2c(N3CCSCC3)nc3ccccc3n2c1=O)NCc1ccccc1	0.65%
CCC(Sc1nnc2c(=O)n(-c3ccccc3)ccn12)C(=O)Nc1cc(F)ccc1F (stereo not given)	0.38%
Cc1cc(C)c(NC(=O)Cn2nc3c4cc(-c5ccc(C)c(C)c5)nn4ccn3c2=O)c(C)c1	-0.89%
COc1cccc(-n2ccn3c(SCC(=O)Nc4cc(F)ccc4F)nnc3c2=O)c1	7.1%
O=C(Cn1nc2ccc(SCc3ccc(Cl)cc3)nn2c1=O)NCc1ccccc1	25.95%
COc1cccc(-n2ccn3c(SCC(=O)N4CCN(c5ccc(F)cc5)CC4)nnc3c2=O)c1	0.06%
CCOc1ccc(-n2ccn3c(SCC(=O)Nc4ccc(F)cc4F)nnc3c2=O)cc1	3.41%
Cc1nnc2c(S(=O)(=O)N(Cc3ccccc3F)c3cc(F)cc(F)c3)cccn12	0.25%
COc1ccc(N(Cc2ccc(Cl)cc2)S(=O)(=O)c2ccc3nncn3c2)cc1	4.11%
Cc1ccc(Cn2c(=O)c3ccc(C(=O)NC4CCCC4)cc3n3c(=O)n(CC#N)nc23)cc1	2.86%
CN(Cc1ccccc1)C(=O)CSc1nnc2c3cc(-c4ccccc4)nn3ccn12	2.03%
CCc1ccc(Cn2c(=O)c3sccc3n3c(=O)n(Cc4c(F)cccc4Cl)nc23)cc1	1.83%
O=c1n(Cc2nc(-c3ccc(F)cc3)no2)nc2ccc(-c3ccccc3)nn12	-1.53%
COc1ccc(C)cc1NC(=O)Cn1nc2ccc(SCc3ccc(Cl)cc3)nn2c1=O	31.09%
COc1ccc(C)cc1NC(=O)Cn1nc2c3cc(-c4ccc(C)c(C)c4)nn3ccn2c1=O	0.52%
CCOc1ccc(-n2ccn3c(SC(C)C(=O)Nc4ccc(OC)cc4)nnc3c2=O)cc1 (stereo not given)	4.23%
CC(C)CCn1c(=O)c2sccc2n2c(=O)n(Cc3c(F)cccc3Cl)nc12	9.98%
COc1ccc(NC(=O)Cn2nc3c(N4CCCC4)nccn3c2=O)cc1	1.38%
